Screening data as filed in PubChem BioAssay.
Rows were chosen to be rich in hits. Some 0.97% of all compounds tested hit in one or more screens of this group.
Mm-Cpn inhibitor: M. maripaludis TRiC chaperonin inhibition; Potency, µM (titrated, usually from 76.9 µM), without a hit: top-dose activity, negative = inhibition, actives largely listed as inhibitors; 0.031% of 330,000 active; purified Mm-Cpn ATPase, ADP Transcreener TR-FRET; AID 504842; also: potency is read from the fitted curve at half-maximal effect; % is scaled to controls: 0 for no effect and ±100 for the full control effect; nearly all actives have a fitted effect of over 80% in size
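ATP (10 uM final) was added to archaeal chaperonin (25 nM final) after 10 min exposure to test compound at 37°C; after 30 min further incubation, ADP was detected by competitive TR-FRET.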
CCT modulator: changes cytosolic chaperonin activity; purified chaperonin ATPase assay, HTRF ADP detection, 30 min; 0.3% of 360,000 active; activity change, % (test concentration not listed), hits read low; in the data active = activity change below about -30%; also: % is scaled to controls: 0 for no effect and ±100 for the full control effect
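ATPase activity: ADP formed was measured by HTRF Transcreener (665/615 nm ratio) after 30 min at 37 deg C with 10 uM ATP. Compounds screened at one 76 uM concentration against 40 or 20 nM TRiC in Tris pH 7.4/KCl/MgCl2/DTT buffer.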
uPA generation: cell surface uPA generation inhibition. cell surface uPA generation assay, qHTS. Potency, µM (top dose mostly 38.3 µM), for inactives: at the top dose activity change, negative = inhibition, usual class: inhibitors. 0.31% of 330,000 active; active = well fitted inhibition curve with a large enough effect; inconclusive = small, poorly fitted or top-dose-only effect; inactive = no such curve, though single readings can be large or run the other way; tested in mouse RAW 264.7 cells; also: potency is read from the fitted curve at half-maximal effect; % is scaled to controls: 0 for no effect and ±100 for the full control effect; nearly all actives have a fitted effect of over 55% in size
pAkt inh: Akt phosphorylation inhibition; Neuro2A IGF-stimulated pAkt S473 HTRF, 20 min; hits give low values; activity change, % for hits at 50 µM; 0.32% of 360,000 active; AID 651550; in the data active = activity change below about -80%; inconclusive = mostly about -51% to -80%; also: % is scaled to controls: 0 for no effect and ±100 for the full control effect
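Neuro2A cells in DMEM with 0.5% FBS, overnight at 37 deg C, given compound at single 50 µM final, then IGF (6 nM final) for 20 min at 37 deg C. Lysed; phospho-Akt Ser473 by HTRF after 24 h, 665/615 ratio.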
Epigenetic derep: regulators of epigenetic silencing causing reporter derepression in mouse cells | murine LDR cells, GFP reporter derepression, 30 h | AID 1865 | Potency, µM (titrated, usually from 53.9 µM), for the others: at the top dose GFP activation, most hits filed as activators | 0.2% of 280,000 active; also: potency is read from the fitted curve at half-maximal effect; % of control where 0% means no effect; nearly all actives have a fitted effect of over 60% in size
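Reporter derepression read as number of fluorescent GFP-positive objects, 20-120 um in size, counted by laser-scanning cytometer. Mouse LDR line with an epigenetically silenced CMV-GFP locus; compound incubation 30 h, 37 C.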
MBNL1-CUG inh: blocks human MBNL1 binding to CUG repeat RNA | Q9NR56 | TR-FRET MBNL1-His/biotin-(CUG)12 binding, 665/545 ratio | Potency, µM (doses to about 57.5 µM), without a hit: at the highest dose activity change, negative = inhibition, most hits filed as inhibitors | 0.036% of 280,000 active; active = well fitted inhibition curve with a large enough effect in the signal ratio, with a control signal flat, not every such curve was filed as active; inconclusive = small, poorly fitted or top-dose-only effect, or effect the other way, or a change in a side signal; inactive = no such curve, though single readings can be large or run the other way; the % refers to the signal ratio; also: potency is read from the fitted curve at half-maximal effect; % is scaled to controls: 0 for no effect and ±100 for the full control effect
Target sequence (Q9NR56 whole entry, looked up): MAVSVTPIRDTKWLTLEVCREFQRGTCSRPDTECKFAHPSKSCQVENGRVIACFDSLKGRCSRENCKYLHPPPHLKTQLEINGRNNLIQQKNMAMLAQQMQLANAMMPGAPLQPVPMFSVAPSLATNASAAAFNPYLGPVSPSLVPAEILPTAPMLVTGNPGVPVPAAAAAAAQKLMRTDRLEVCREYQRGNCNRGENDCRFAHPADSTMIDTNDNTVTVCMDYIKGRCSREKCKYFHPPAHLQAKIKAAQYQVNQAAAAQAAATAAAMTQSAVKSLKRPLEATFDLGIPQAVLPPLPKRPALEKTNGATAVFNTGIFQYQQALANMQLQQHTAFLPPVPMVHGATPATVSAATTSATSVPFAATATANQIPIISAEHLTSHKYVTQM
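MBNL1-His + Biotin-(CUG)12, cpd titration 92 nM–58 uM; Tb anti-His Ab 0.055 ng/ul, SA-XL665 5 nM (final); 60 min RT; ratiometric 665/545 nm, Ex 340 nm; normalized to buffer and full-complex controls.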
Numbers without * were called inactive; i = inactive; ? = inconclusive; . = no result given; [ ] = remark or other dose. Unless noted, calls follow the shape of the dose curve; as a rule, active = well fitted curve in the direction sought with a large enough effect; inconclusive = small, poorly fitted or top-dose-only effect, or another doubt; inactive = no such curve, though single readings can be large; an effect the other way counts as inactive or inconclusive.

SMILES | Mm-Cpn inhibitor | CCT modulator | uPA generation | pAkt inh | Epigenetic derep | MBNL1-CUG inh
Cc1ccnc(NC(=O)c2ccc3[nH]c(=O)c(=O)[nH]c3c2)c1 | 0% | 0 | ? | . | . | -1%
CCc1nn(CC(=O)NCCc2ccc(SC)cc2)c(=O)c2cc3sccc3n12 | . | . | . | . | 1% | .
Nc1c(C(=O)Nc2ccc(S(=O)(=O)N3CCCC3)cc2)sc2nc3ccc(OC(F)(F)F)cc3cc12 | -2% | 0 | -5% | i | 7.9µM* | 18%
Cc1ccc(Cc2c(-c3ccccc3)nc3c(Cl)cc(C(F)(F)F)cn23)cc1 | . | 0 | . | i | . | .
CC(=O)/C(C#N)=C1\NC(=O)C(Cc2ccc(C)c(C)c2)S1 (stereo not given) | ? | -2 | -11% | i | 2% | -1%
COC(=O)C1=C(NC(C)=O)CCS1 | -1% | -1 | 0% | i | -1% | ?
Cc1cc(NS(=O)(=O)c2ccc(NC(=O)COc3ccc(C#N)cc3)cc2)nc(C)n1 | -3% | -32* | 1% | i | . | .
O=C1CC(c2ccccc2Cl)=NN(c2ncnc3ccccc23)C1=O | 1% | -3 | -1% | i | -2% | .
COc1ccc(C(=O)C[n+]2ccc3c(c2)nc(-c2ccccc2)n3C)cc1 | 1% | -36* | 3% | i | 1% | .
CCC(C)c1ccc(NC(=S)NCCn2cc(Cl)cn2)cc1 (stereo not given) | -2% | -39* | . | i | -1% | 16%
O=C(COC(=O)c1ccc(F)cc1Cl)NC(=O)NC1CCCC1 | -5% | 2 | 14% | i | . | .
Cc1ccc2ncc(C(=O)Nc3ccc(F)cc3F)c(=O)n2c1 | . | . | . | . | 0% | .
Cc1nc(SC(C(N)=O)c2ccccc2)c(C#N)c(C)c1C (stereo not given) | 0% | -6 | -3% | i | -1% | -1%
CCC(=O)N1CCc2cc(S(=O)(=O)CCC(=O)NCc3cccc(OC)c3)ccc21 | -1% | -66* | -3% | . | 0% | -7%
CCOC(=O)c1ccc(Nc2c(-c3ccc(N(C)C)cc3)nc3nc[nH]n23)cc1 | . | . | . | . | 0% | .
O=C(c1noc2c1CCCC2)N1CCCC(N2CCN(c3ccccc3F)CC2)C1 (stereo not given) | 0% | -1 | 2% | i | . | -7%
CCC(=O)N(C)C[C@H]1Oc2cc(-c3cccnc3)ccc2S(=O)(=O)N([C@H](C)CO)C[C@H]1C | . | -2 | . | i | . | .
COC(=O)C1CCN(c2nc3ccccc3nc2C(C#N)C(=O)OCC(C)C)CC1 (stereo not given) | 0% | -40* | -2% | i | 10% | 3%
Cc1ccc(C)c(NC(=O)c2cnn3ccccc23)c1 | 1% | -1 | 11µM* | i | 1% | 3%
CCOc1ccccc1C1C(C#N)=C(N)N(N(C)C)C2=C1C(=O)CCC2 (stereo not given) | 0% | -3 | 1% | i | . | -1%
Cc1ccc(NC(=O)C(=O)NCC(c2cccnc2)N2CCc3ccccc3C2)cc1 (stereo not given) | . | . | . | . | 22µM* | .
O=C(NCCN1C(=O)S/C(=C\c2ccc(OC(F)F)cc2)C1=O)C1=COCCO1 | 0% | -4 | -11% | i | . | .
COC(=O)CSCc1nc2ccccc2[nH]c1=O | -3% | -33* | -4% | i | 25µM* | 43%
c1ccc2sc(-c3ccc4c(c3)OCO4)nc2c1 | -7% | -1 | -11% | -112%* | 1% | 33%
COCCCn1c(-c2ccccc2)nc2ccccc2c1=O | 2% | 0 | -1% | -121%* | 2% | 0%
SMILES | Mm-Cpn inhibitor | CCT modulator | uPA generation | pAkt inh | Epigenetic derep | MBNL1-CUG inh
COc1cc2nc3c(c([Si](C)(C)C(C)(C)C)c2cc1OC)Cn1c-3cccc1=O | . | . | . | . | 7.9µM* | .
Fc1ccc2[nH]c3c(N4CCN(c5ccccc5)CC4)ncnc3c2c1 | -1% | 1 | -9% | -90%* | 0% | -3%
CCOc1cc(C(=O)OC(C)C(=O)Nc2ccccc2OC)ccc1OCC(=O)N1CCOCC1 (stereo not given) | . | -1 | -9% | i | . | .
O=C(N/N=C/c1cc([N+](=O)[O-])ccc1O)c1cccc2cc[nH]c12 | -1% | -2 | 4.5µM* | i | 2% | .
Cn1ccc2cc(-c3ccc4ncnc(NCc5cccnc5)c4c3)ccc21 | -3% | . | . | . | . | .
COCCn1nnnc1C(c1ccc2ncccc2c1)N1CCc2ccccc21 (stereo not given) | 0% | 1 | 0% | i | 0% | -1%
O=C(C[C@H]1C(=O)N(C2CCCCC2)C[C@@H]1c1ccccc1)Nc1ccc(Br)cc1 | . | -53* | . | i | . | .
Cc1cc(OCC(=O)OCC(=O)NCc2cccs2)ccc1Cl | 2% | -33* | 3% | i | . | .
O=C(CCl)Nc1cc(SCC(O)CO)cc([N+](=O)[O-])c1 (stereo not given) | -2% | -4 | -16% | i | -6% | ?
CCOc1ccc(-n2cc(-c3ccccc3)c3c(N4CCN(c5ccccc5OC)CC4)ncnc32)cc1 | . | . | . | . | 1% | .
COc1cc2sc(-c3ccc(S(C)(=O)=O)cc3)c(C(=O)NCCCCO)c2cc1OC | -5% | -3 | 9% | i | . | .
N#CCCN(CCC#N)C(=O)c1ccc2c(c1)OCO2 | 1% | 0 | 6% | -106%* | 2% | -6%
Cc1ccc(NC(=O)CSc2nc3ccc(NC(=O)CCc4ccccc4)cc3s2)cc1 | . | . | . | . | 0% | .
CCN1C(=O)[C@H]2[C@H]3[C@H](O)[C@H](O)C/C(=N/O[C@@H](C)CN4CCCc5nc(C)c(C)cc54)[C@@H]3CC[C@@H]2C1=O | . | . | . | . | 0%[10.1 µM] | .
CCn1nccc1C(=O)NC1=C(C#N)CCC1 | 1% | 0 | -10% | i | -14% | -8%
COc1cc(/C=C(\C#N)C(=O)N2CCc3ccccc32)ccc1O | 1% | -2 | 0% | i | -2% | -7%
CCOc1ccc(CCNS(=O)(=O)c2cnc[nH]2)cc1OCC | -3% | -2 | -13% | -132%* | 1% | -2%
Cc1cccc(C)c1NC(=O)Cn1cc(C=O)c2ccccc21 | -3% | 1 | ? | i | . | 2%
Fc1cc2ncn(Cc3ccccc3)c2cc1F | -2% | -1 | 0% | i | -1% | -6%
Cc1[nH]c(=O)[nH]c1C(=O)CCCCC(=O)OCC(=O)Nc1ccccn1 | -4% | -4 | 1% | i | -1% | 0.045µM*
Cc1cccc(C(=O)Nc2cccc3cccnc23)c1 | 0% | -1 | 0% | i | . | 4%
N#CC1=C(N)Oc2c(ccc3cccnc23)C1c1ccccc1 (stereo not given) | 0% | -2 | 1.3µM* | i | 1% | ?
COc1ccc(CC2(C)OC(c3ccc([N+](=O)[O-])cc3)=NN2C(C)=O)cc1 (stereo not given) | 0% | 1 | 11% | i | 2% | .
